HT1080 IDH1KD tx: toxicity to HT-1080 IDH1 knockdown cells (counter line); Potency, µM (top dose mostly 46.1 µM), without a hit: top-dose activity, negative = toxicity, hits mostly cytotoxic; HT-1080 IDH1 knockdown viability, ATP luminescence, 48 h; 2% of 360,000 active;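 also: potency is read from the fitted curve at half-maximal effect; 0% = DMSO wells and -100% = cell-free medium wells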
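After a 2 h attachment period, IDH1KD HT-1080 cells took pin-transferred compound for 48 h at 37 °C; ATP-based luminescence after 10 min room-temperature reagent incubation reported viability.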
IL-1B inflam inh: blocks inflammasome-driven IL-1 beta release; THP-1 LPS/ATP IL-1B secretion, AlphaLISA, 16 h; active compounds read low; activity change, % at 57.5 µM; 4.7% of 360,000 active; AID 743279; in the data active = activity change below about -50%; inconclusive = mostly about -30% to -49%
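Secreted IL-1B measured by AlphaLISA bead assay after 16 h compound exposure of THP-1 cells; compounds (final up to 57.5 uM) added 1 h before LPS (250 ng/mL) and ATP (1.25 mM) stimulation; lower signal means less secretion.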
HT1080-NT tox: kills 2HG-producing HT-1080-NT fibrosarcoma cells; Potency, µM (highest dose often 46.1 µM), inactives show at the highest dose activity, negative = less viability, hits mostly cytotoxic; 1.6% of 360,000 active; HT-1080-NT fibrosarcoma viability, CellTiter-Glo ATP luminescence, 48 h;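 also: NT is the 2HG producing partner of a matched IDH1 knockdown line; potency is read from the fitted curve at half-maximal effect; 0% = DMSO-treated cells and -100% = media-only wells without cells; nearly all actives have a fitted effect of over 55% in size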
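Toxicity toward the 2HG-producing NT line was scored as %Activity, normalised to DMSO and no-cell wells, from CellTiter-Glo luminescence after 48 hours' treatment.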
DT40 TDP1 CPT: DT40-hTDP1 cell growth loss with CPT; chicken DT40 Tdp1-/-;hTDP1 cells + 20 nM CPT, ATP luminescence, 48 h; Potency, µM (top dose mostly 46.2 µM), without a hit: at the top dose activity change, negative = growth inhibition, usual class: inhibitors; 12% of 420,000 active; AID 686979; also: potency is read from the fitted curve at half-maximal effect; nearly all actives have a fitted effect of over 55% in size
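Chicken DT40 Tdp1-/- cells stably complemented with human TDP1 were seeded at 400 cells/well in medium containing 20 nM camptothecin, exposed to pin-transferred compounds, and grown at 37 °C for at least 48 hr. Viability was read as ATP luminescence.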
DT40 TDP1 no CPT: qHTS for Inhibitors of human tyrosyl-DNA phosphodiesterase 1 (TDP1): qHTS in cells in absence of CPT; 15% of 420,000 active; Potency, µM (titrated, usually from 46.2 µM), without a hit: at the highest dose activity change, negative = growth inhibition, actives largely listed as inhibitors; DT40 Tdp1-/- hTDP1 cells, no CPT, ATP luminescence, 48 h; also: potency is read from the fitted curve at half-maximal effect; nearly all actives have a fitted effect of over 55% in size
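A cellular qHTS used chicken DT40 cells lacking endogenous Tdp1 but carrying stably transfected human TDP1. Compounds were applied without camptothecin, and cell growth kinetics were judged by ATP-dependent luminescence after ≥48 hr.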
* = called active by the depositor; ? = inconclusive; · = no result shown; [ ] = another dose, or the depositor's remark. This is a sample that favours compounds with a hit; in the whole collection about 19% have one here. Unless noted, calls follow the shape of the dose curve; as a rule, active = well fitted curve in the direction sought with a large enough effect; inconclusive = small, poorly fitted or top-dose-only effect, or another doubt; inactive = no such curve, though single readings can be large; an effect the other way counts as inactive or inconclusive. Unless noted, % is scaled to controls: 0 for no effect and ±100 for the full control effect.

SMILES | HT1080 IDH1KD tx | IL-1B inflam inh | HT1080-NT tox | DT40 TDP1 CPT | DT40 TDP1 no CPT
COc1ccc(-c2noc(C3CCCN(C(=O)Nc4ccccc4)C3)n2)cc1 (configuration not stated) | -2% | -2 | -14% | 26µM* | ?
COc1ccc(-c2nnc(C3CCN(S(=O)(=O)c4ccc(C)c(C)c4)CC3)o2)cc1 | · | · | · | ? | 26µM*
N#C/C(=C\c1ccco1)C(=O)NCc1ccccc1 | 1% | 0 | 0% | -4% | -10%
COc1ccc2cc(C(=O)C3CCCN(C(=O)CCc4cnn(C)c4)C3)ccc2c1 (configuration not stated) | -8% | -57* | -2% | ? | ?
CCN(CC)C(=O)c1oc2ccc(S(=O)(=O)N3CCCCCC3)cc2c1C | -18% | -10 | ? | ? | 23µM*
Nc1nc2c(c(=O)[nH]1)N=C(CNc1ccc(C(=O)NC(CCC(=O)O)C(=O)O)cc1)CN2 (configuration not stated) | · | · | · | 7% | -15%
Cc1ccc(NC(=O)CN(C)S(=O)(=O)c2cnc[nH]2)cc1 | · | · | · | 15% | -3%
C(=N\Nc1nc(N2CCCC2)nc(N2CCCC2)n1)/c1ccncc1 | 0% | 0 | 17% | 3% | -19%
O=C(CCCN1C(=O)c2cccnc2Oc2ccc(Cl)cc21)N1CCCCC1 | 11% | 0 | 5% | 3% | 7%
COc1ccc(C2C(C(C)=O)=C(O)C(=O)N2c2ccc(C)cc2)cc1 (configuration not stated) | 3% | 0 | -2% | -12% | 3%
COC(=O)C1=C(O)/C(=C\c2cc(C)n(-c3ccccc3C)c2C)N=C1C | 0% | -26 | -19% | 29µM* | ?
COc1ccc(C)cc1NC(=O)CSc1ccc(-c2sc(C)nc2C)nn1 | -13% | ? | -1% | 13µM* | ?
CCOc1cc(CNCCSc2nnnn2C)cc(Br)c1OCc1ccc(F)cc1 | -93% | -87* | 23µM* | ? | ?
CC1CCC(NC(=O)COC(=O)c2cccnc2Cl)CC1 (configuration not stated) | 18% | -6 | -1% | 0% | -2%
CCN(CC)P(=O)(Nc1ccc(C)cc1Br)c1ccc(N(C)C)cc1NC(=O)c1ccco1 (configuration not stated) | -9% | -66* | -10% | ? | 16µM*
Cc1cc(/C=C2/NC(=O)NC2=O)c(C)n1-c1ccc(N2CCOCC2)cc1 | 26% | 0 | 10% | ? | ?
C/C(=C\c1ccccc1)C(=O)NCCCn1ccnc1 | -4% | 9 | -6% | -6% | -18%
Cn1cc([C@@H]2C[C@H]3CN(C4CCCC4)C(=O)[C@]34CCCN24)c(-c2ccccc2)n1 | 8% | -16 | 11% | -14% | -27%
CCOc1ncccc1C(=O)N1CCN(C(=O)c2ccccc2)CC1 | 0% | 1 | -6% | 8% | 12%
CC(C)N=c1scc(-c2cccs2)n1/N=C/c1ccc(O)c(O)c1O | 16µM* | -83* | ? | 13µM* | 13µM*
CC(C)(C)C1CCC(=O)N(CCSc2ccccc2)CC1 (configuration not stated) | -5% | 120 | -5% | ? | ?
Cc1cc(C)c2nc(N(CCCN(C)C)C(=O)c3ccc4c(c3)CCCC4)sc2c1 | ? | -78* | -15% | 21µM* | 10µM*
COc1ccc(NC(=O)CC2C(=O)N(c3ccc(C)cc3)C(=O)N2Cc2ccc(C)cc2)cc1 (configuration not stated) | · | · | · | -10% | ?
CC(C)C[C@@H]1COc2cc(N3CCC[C@H]3CO)ccc2S(=O)(=O)N1 | 1% | 19 | 16% | -12% | -18%
CCC(CC)C(=O)Nc1c(C(=O)N2CCN(c3ccccc3)CC2)oc2ccccc12 | -24% | -13 | ? | 21µM* | 8.2µM*
COc1ccccc1NC(=O)CSC1=Nc2ccccc2C2=NC(Cc3ccccc3)C(=O)N12 (configuration not stated) | · | · | · | 23µM* | ?
CC(=O)c1ccccc1-c1ccc2c(c1)CC(CNC(=O)c1ccnc(Cl)c1)O2 (configuration not stated) | · | · | · | 23µM* | 21µM*

High-throughput results as filed in PubChem.
